According to PubChem BioAssay AID1159580 (chemical genetic matrix, 2015):
“And” between values parts separate entries of the source, which are not always exact repeats. Equal entries are not always repeated. Hit rate of the full screen: of about 5,500 compounds, about 2,000 (36%) were called active. Not shown: some 18% with an inconclusive outcome. Rule as the data show it: active = normalized growth mostly below about 0.91 (no sharp cut-off); inconclusive = no clear call, values can overlap the other calls; inactive = mostly above about 0.92. This is one part of the list.

Assay: chemical genetic growth profiling, strain panel (AID 1159580);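 also: tested at 20 µM; growth read once vehicle control cultures reached saturation at 30 °C; 1 = growth at the plate median or of vehicle wells; lower values mean less growth of the strain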
Conditions: growth OD

Measured: normalized growth

O=C(O)c1cc([N+](=O)[O-])ccc1NCCCc1ccccc1
active: S. cerevisiae deletion strains, locus YDL185W, strain tfp1, hits give low values 0.868 | S. cerevisiae deletion strains, locus YER155C, strain BEM2, hits give low values 0.915 | S. cerevisiae deletion strains, locus YGL078C, strain dbp3, hits give low values 0.895 | S. cerevisiae deletion strains, locus YHR094C, strain hxt1, hits give low values 0.921 | S. cerevisiae deletion strains, locus YIL125W, strain kgd1, hits give low values 0.861 | S. cerevisiae deletion strains, locus YIR030C, strain dcg1, hits give low values 0.918 | S. cerevisiae deletion strains, locus YKL009W, strain mrt4, hits give low values 0.707 | S. cerevisiae deletion strains, locus YKL068W, hits give low values 0.873 | S. cerevisiae deletion strains, locus YKL085W, strain MDH1 (second series), hits give low values 0.848 | S. cerevisiae deletion strains, locus YKL085W, strain MDH1, hits give low values 0.848 | S. cerevisiae deletion strains, locus YMR078C, strain ctf18, hits give low values 0.903 | S. cerevisiae deletion strains, locus YNL250W, strain rad50, hits give low values 0.851 | S. cerevisiae deletion strains, locus YNL271C, strain bni1, hits give low values 0.874 | S. cerevisiae deletion strains, locus YNL298W, strain CLA4, hits give low values 0.753 | S. cerevisiae deletion strains, locus YOL147C, strain pex11, hits give low values 0.931 | S. cerevisiae deletion strains, locus YPR119W, strain clb2, hits give low values 0.924 | S. cerevisiae deletion strains, locus YPR141C, strain kar3, hits give low values 0.872
inactive: S. cerevisiae deletion strains, locus YAL013W, strain DEP1, hits give low values 0.994 | S. cerevisiae deletion strains, locus YAL040C, strain CLN3, hits give low values 0.958 | S. cerevisiae deletion strains, locus YBR021W, strain FUR4, hits give low values 0.892 | S. cerevisiae deletion strains, locus YBR229C, strain ROT2, hits give low values 0.959 | S. cerevisiae deletion strains, locus YCL029C, strain bik1, hits give low values 0.931 | S. cerevisiae deletion strains, locus YCL061C, strain MRC1 (second series), hits give low values 1.01 | S. cerevisiae deletion strains, locus YDL035C, strain GPR1, hits give low values 0.953 | S. cerevisiae deletion strains, locus YDL074C, strain BRE1, hits give low values 0.972 | S. cerevisiae deletion strains, locus YDL101C, strain DUN1, hits give low values 0.984 | S. cerevisiae deletion strains, locus YDL134C, strain PPH21, hits give low values 0.966 | S. cerevisiae deletion strains, locus YDL192W, strain arf1, hits give low values 0.941 | S. cerevisiae deletion strains, locus YDR101C, strain arx1, hits give low values 0.933 | S. cerevisiae deletion strains, locus YDR150W, strain NUM1, hits give low values 1.01 | S. cerevisiae deletion strains, locus YDR162C, strain NBP2, hits give low values 0.953 | S. cerevisiae deletion strains, locus YDR318W, strain mcm21, hits give low values 0.939 | S. cerevisiae deletion strains, locus YDR363W, strain ESC2, hits give low values 0.987 | S. cerevisiae deletion strains, locus YDR388W, hits give low values 0.928 | S. cerevisiae deletion strains, locus YDR502C, strain sam2, hits give low values 0.94 | S. cerevisiae deletion strains, locus YEL061C, strain CIN8, hits give low values 0.97 | S. cerevisiae deletion strains, locus YER002W, strain NOP16, hits give low values 0.954 | S. cerevisiae deletion strains, locus YER110C, hits give low values 0.932 | S. cerevisiae deletion strains, locus YER167W, strain BCK2, hits give low values 0.943 | S. cerevisiae deletion strains, locus YGL086W, strain mad1, hits give low values 0.985 | S. cerevisiae deletion strains, locus YGL248W, strain PDE1, hits give low values 0.984 | S. cerevisiae deletion strains, locus YGR078C, strain PAC10, hits give low values 0.986 | S. cerevisiae deletion strains, locus YGR135W, strain pre9, hits give low values 0.933 | S. cerevisiae deletion strains, locus YGR252W, strain gcn5, hits give low values 0.893 | S. cerevisiae deletion strains, locus YHR030C, strain SLT2, hits give low values 0.941 | S. cerevisiae deletion strains, locus YHR079C, strain IRE1 (second series), hits give low values 0.934 | S. cerevisiae deletion strains, locus YHR129C, strain ARP1, hits give low values 0.952 | S. cerevisiae deletion strains, locus YHR200W, strain rpn10, hits give low values 0.922 | S. cerevisiae deletion strains, locus YIL066C, strain RNR3, hits give low values 0.983 | S. cerevisiae deletion strains, locus YIL073C, strain SPO22, hits give low values 0.829 | S. cerevisiae deletion strains, locus YJL095W, strain BCK1, hits give low values 1.01 | S. cerevisiae deletion strains, locus YJL134W, strain LCB3, hits give low values 0.944 | S. cerevisiae deletion strains, locus YJL168C, strain set2, hits give low values 0.94 | S. cerevisiae deletion strains, locus YJL187C, strain SWE1 (second series), hits give low values 0.996 | S. cerevisiae deletion strains, locus YJR043C, strain POL32, hits give low values 0.987 | S. cerevisiae deletion strains, locus YJR075W, strain HOC1, hits give low values 1 | S. cerevisiae deletion strains, locus YKL190W, strain CNB1, hits give low values 0.967 | S. cerevisiae deletion strains, locus YKR001C, strain vps1, hits give low values 0.934 | S. cerevisiae deletion strains, locus YLR039C, strain RIC1, hits give low values 0.973 | S. cerevisiae deletion strains, locus YLR058C, strain SHM2, hits give low values 0.964 | S. cerevisiae deletion strains, locus YLR102C, strain apc9, hits give low values 0.93 | S. cerevisiae deletion strains, locus YLR262C, strain YPT6, hits give low values 0.933 | S. cerevisiae deletion strains, locus YLR268W, strain sec22, hits give low values 0.957 | S. cerevisiae deletion strains, locus YLR330W, strain CHS5, hits give low values 0.927 | S. cerevisiae deletion strains, locus YLR342W, strain FKS1 (second series), hits give low values 0.952 | S. cerevisiae deletion strains, locus YLR371W, strain rom2, hits give low values 0.951 | S. cerevisiae deletion strains, locus YLR418C, strain cdc73, hits give low values 0.901 | S. cerevisiae deletion strains, locus YML016C, strain PPZ1, hits give low values 0.958 | S. cerevisiae deletion strains, locus YML032C, strain rad52, hits give low values 0.968 | S. cerevisiae deletion strains, locus YML124C, strain tub3, hits give low values 0.935 | S. cerevisiae deletion strains, locus YMR223W, strain ubp8, hits give low values 0.945 | S. cerevisiae deletion strains, locus YMR263W, strain SAP30, hits give low values 1.01 | S. cerevisiae deletion strains, locus YMR307W, strain GAS1, hits give low values 0.945 | S. cerevisiae deletion strains, locus YNL067W, strain RPL9B, hits give low values 0.998 | S. cerevisiae deletion strains, locus YNL128W, strain TEP1, hits give low values 0.974 | S. cerevisiae deletion strains, locus YNL153C, strain GIM3, hits give low values 1.03 and 0.971 | S. cerevisiae deletion strains, locus YNL175C, strain NOP13, hits give low values 0.95 | S. cerevisiae deletion strains, locus YNL197C, strain WHI3, hits give low values 0.949 | S. cerevisiae deletion strains, locus YNL224C, strain SQS1, hits give low values 0.945 | S. cerevisiae deletion strains, locus YNL233W, strain BNI4, hits give low values 1 | S. cerevisiae deletion strains, locus YNL307C, strain MCK1, hits give low values 0.939 | S. cerevisiae deletion strains, locus YNL322C, strain KRE1, hits give low values 0.968 | S. cerevisiae deletion strains, locus YNR052C, strain pop2, hits give low values 0.949 | S. cerevisiae deletion strains, locus YOL006C, strain TOP1, hits give low values 1.07 | S. cerevisiae deletion strains, locus YOL012C, strain htz1 0.889 | S. cerevisiae deletion strains, locus YOR061W, strain CKA2, hits give low values 0.972 | S. cerevisiae deletion strains, locus YOR069W, strain VPS5, hits give low values 0.958 | S. cerevisiae deletion strains, locus YOR083W, strain WHI5 (second series), hits give low values 0.978 | S. cerevisiae deletion strains, locus YOR136W, strain idh2, hits give low values 0.993 | S. cerevisiae deletion strains, locus YOR144C, strain elg1, hits give low values 0.939 | S. cerevisiae deletion strains, locus YOR184W, strain ser1, hits give low values 0.948 | S. cerevisiae deletion strains, locus YOR316C, strain cot1, hits give low values 0.945 | S. cerevisiae deletion strains, locus YPL055C, strain LGE1, hits give low values 1.01 and 1.02 | S. cerevisiae deletion strains, locus YPR163C, strain tif3, hits give low values 0.925 | S. cerevisiae deletion strains, locus YPR167C, strain met16, hits give low values 0.943 | S. cerevisiae deletion strains, strain wtn01, hits give low values 0.967 | S. cerevisiae strains, strain wild type, hits give low values 0.963
